In PubChem BioAssay (NCATS):
Records with an inconclusive call do not appear. Activity calls are given as the source filed them. Unless noted, calls follow the shape of the dose curve; as a rule, active = well fitted curve in the direction sought with a large enough effect; inconclusive = small, poorly fitted or top-dose-only effect, or another doubt; inactive = no such curve, though single readings can be large; an effect the other way counts as inactive or inconclusive.

Tests used:
[1] = target: Lysosomal acid glucosylceramidase (Homo sapiens) (UniProt P04062); assay: Glucocerebrosidase-p2 (AID 348; in the data active = potency below about 10 µM; also: potency is read from the fitted curve at half-maximal effect); conditions: purified GBA, blue fluorogenic substrate, 40 min
Lysosomal acid glucosylceramidase (Homo sapiens), sequence (P04062 whole entry, looked up): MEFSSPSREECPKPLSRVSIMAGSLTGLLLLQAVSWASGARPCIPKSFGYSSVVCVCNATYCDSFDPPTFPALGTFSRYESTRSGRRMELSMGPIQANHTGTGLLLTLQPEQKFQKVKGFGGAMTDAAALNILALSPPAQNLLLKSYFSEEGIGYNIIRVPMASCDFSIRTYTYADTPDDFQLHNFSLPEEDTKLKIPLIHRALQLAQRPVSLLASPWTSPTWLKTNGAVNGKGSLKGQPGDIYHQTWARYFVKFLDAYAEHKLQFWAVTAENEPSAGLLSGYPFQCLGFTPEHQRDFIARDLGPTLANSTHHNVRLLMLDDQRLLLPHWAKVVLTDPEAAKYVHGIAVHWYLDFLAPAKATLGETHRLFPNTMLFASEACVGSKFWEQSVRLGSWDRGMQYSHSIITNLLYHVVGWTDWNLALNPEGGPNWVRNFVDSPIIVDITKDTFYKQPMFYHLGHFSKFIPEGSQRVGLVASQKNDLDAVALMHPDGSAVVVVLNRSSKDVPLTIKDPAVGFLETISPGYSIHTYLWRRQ
Summary of the method: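 Normal human glucocerebrosidase (0.2 nM) with blue fluorogenic substrate (80 uM final) in citrate/phosphate pH 5.9 with 10mM sodium taurocholate, 0.01% tween-20; 40 min RT, NaOH/glycine stop; fluorescence Ex 365/Em 440; AC50 from a titration from 0.6 nM upwards.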

[2] = AP1 Signaling Pathway (AID 357; active = well fitted curve in either direction with a large enough effect, not every such curve was filed as active;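 also: ME-180 reporter cells stimulated with EGF at its EC50 level; % is scaled to controls: 0 for no effect and ±100 for the full control effect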); conditions: ME-180 AP-1-bla reporter, EGF-induced, beta-lactamase ratio, 5 h; at 7.69 µM (top of the series) unless noted
Summary of the method: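 Cells are seeded overnight, exposed to compound titrations and an EC50 level of EGF for 5 hours at 37 °C, then loaded with CCF4 dye for 2.5 hours. Beta-lactamase activity under the AP-1 element is read as a blue/green ratio.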

[3] = target: Cytochrome P450 1A2 (Homo sapiens) (UniProt P05177); assay: p450-cyp1a2 (AID 410; calls by dose curve; also: potency is read from the fitted curve at half-maximal effect;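 as to activity change, negative = inhibition: -100% = full effect of reference inhibitor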); conditions: recombinant CYP1A2, luciferin-ME demethylation, luminescence; series mostly up to 57 µM
Cytochrome P450 1A2 (Homo sapiens), sequence (P05177 whole entry, looked up): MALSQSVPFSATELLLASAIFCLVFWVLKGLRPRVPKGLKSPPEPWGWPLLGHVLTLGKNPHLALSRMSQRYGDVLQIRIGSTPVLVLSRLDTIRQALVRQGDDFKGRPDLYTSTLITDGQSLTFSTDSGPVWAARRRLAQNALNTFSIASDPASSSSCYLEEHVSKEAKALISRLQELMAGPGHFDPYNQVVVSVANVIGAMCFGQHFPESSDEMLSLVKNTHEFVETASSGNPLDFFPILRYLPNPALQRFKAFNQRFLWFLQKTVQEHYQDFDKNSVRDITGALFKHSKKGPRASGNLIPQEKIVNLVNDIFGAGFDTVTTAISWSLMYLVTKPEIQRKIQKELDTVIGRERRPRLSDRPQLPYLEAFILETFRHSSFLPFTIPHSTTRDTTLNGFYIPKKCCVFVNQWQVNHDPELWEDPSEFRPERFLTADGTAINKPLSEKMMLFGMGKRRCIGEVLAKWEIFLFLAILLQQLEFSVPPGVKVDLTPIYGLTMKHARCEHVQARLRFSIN
Summary of the method: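 20nM CYP1A2, 100uM Luciferin-ME (=Km), 100mM KPO4; cpd 10 min RT; +NADPH regen, 60 min RT; stop/detect 20 min; luminescence. Normalized to furafylline 57 uM = full inhibition.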

[4] = NFAT Signaling Pathway (AID 444; active = well fitted curve in either direction with a large enough effect, not every such curve was filed as active;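 also: carbachol stimulus at about its EC50 of 1 µM final; % is scaled to controls: 0 for no effect and ±100 for the full control effect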); conditions: Jurkat NFAT-bla M1, carbachol, beta-lactamase ratio, 5 h; at 7.69 µM (top of the series) unless noted
Summary of the method: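 Jurkat cells carrying an NFAT-driven β-lactamase reporter and co-transfected muscarinic M1 receptor were treated with compound plus carbachol (1 uM final, an EC50 level) for 5 h at 37 °C. CCF4 loading followed for 1 h at RT; 460/530 nm ratio gave %activity.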

[5] = Stat Signaling Pathway (AID 446; active = well fitted curve in either direction with a large enough effect, not every such curve was filed as active;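 also: ME-180 cervical cancer cells given 40 pM IL-6 alongside compound; SIE-controlled beta-lactamase reporter measured as 460/530 nm FRET emission ratio; % is scaled to controls: 0 for no effect and ±100 for the full control effect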); conditions: ME-180 (cervical carcinoma) SIE beta-lactamase reporter, IL-6 stimulated, 5 h; at 7.69 µM (top of the series) unless noted
Summary of the method: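 Overnight-plated ME-180 cells bearing a STAT Inducible Element beta-lactamase reporter; 5 h co-exposure to compound and 40 pM IL-6; values normalized to 300 pM IL-6 and 125 nM JAK inhibitor controls.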

[6] = target: Glucocorticoid receptor (Homo sapiens) (UniProt P04150); assay: GR-GFP Redistribution (AID 450;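 active = compounds whose dose series gives a full or clear partial fitted curve of increased nuclear translocation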; also: potency is read from the fitted curve at half-maximal effect); conditions: U2OS GR-GFP nuclear translocation, laser cytometry, 2 h
Glucocorticoid receptor (Homo sapiens), sequence (P04150 whole entry, looked up, the tested form may be a part): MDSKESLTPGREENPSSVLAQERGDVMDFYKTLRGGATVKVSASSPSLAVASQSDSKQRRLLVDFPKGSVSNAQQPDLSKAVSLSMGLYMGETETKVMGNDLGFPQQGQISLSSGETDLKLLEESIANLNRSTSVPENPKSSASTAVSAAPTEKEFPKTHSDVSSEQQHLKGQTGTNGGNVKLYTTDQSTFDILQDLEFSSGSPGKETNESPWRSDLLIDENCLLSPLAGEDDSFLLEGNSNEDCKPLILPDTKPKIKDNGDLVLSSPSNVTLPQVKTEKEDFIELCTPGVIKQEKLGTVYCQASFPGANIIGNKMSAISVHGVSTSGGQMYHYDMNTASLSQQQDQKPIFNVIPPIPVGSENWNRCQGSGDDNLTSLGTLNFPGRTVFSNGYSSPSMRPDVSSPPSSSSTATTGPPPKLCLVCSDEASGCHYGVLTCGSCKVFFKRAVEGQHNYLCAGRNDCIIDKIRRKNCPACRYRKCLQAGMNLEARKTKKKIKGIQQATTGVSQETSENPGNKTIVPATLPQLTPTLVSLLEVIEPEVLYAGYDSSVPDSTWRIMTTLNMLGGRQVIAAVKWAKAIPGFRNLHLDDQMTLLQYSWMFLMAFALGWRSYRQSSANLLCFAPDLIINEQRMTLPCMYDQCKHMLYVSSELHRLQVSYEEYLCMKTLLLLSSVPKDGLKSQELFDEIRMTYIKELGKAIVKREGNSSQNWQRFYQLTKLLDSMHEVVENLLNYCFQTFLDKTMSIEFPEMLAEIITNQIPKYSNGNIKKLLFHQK

[7] = target: Glucocorticoid receptor (Homo sapiens) (UniProt P04150); assay: GR-EFC Redistribution (AID 451; calls by dose curve; also: potency is read from the fitted curve at half-maximal effect); conditions: CHO-K1 GR-EFC translocation, beta-gal luminescence, 2 h
Summary of the method: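 CHO-K1 cells stably expressing nuclear-localized β-gal enzyme acceptor and GR fused C-terminally to the enzyme donor fragment; ligand-driven nuclear translocation restores β-gal by complementation. Compounds titrated up to 46 uM final, 2 h at 37 °C; luminescence read.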

[8] = target: Mitogen-activated protein kinase 10 (Mus musculus) (UniProt Q61831); assay: JNK3 AlphaScreen Assay (AID 530; active = well fitted curve in either direction with a large enough effect, not every such curve was filed as active;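 also: kinase came from lysate of stimulated human HepG2 cells; signal reports phosphorylation of biotinylated GST-cJun 1-79 at Ser73 with 10 µM ATP; % is scaled to controls: 0 for no effect and ±100 for the full control effect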); conditions: JNK3 lysate, c-Jun phosphorylation; series mostly up to 57.1 µM
Summary of the method: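 Biotinylated GST-cJun(1-79) served as substrate for JNK3 in HepG2 lysates stimulated with IL-1beta and TNF-alpha. ATP was 10 uM final, pH 7.6. Ser73 phosphorylation was quantified by AlphaScreen (680 nm excitation).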

[9] = target: 3',5'-cyclic-AMP phosphodiesterase 4B (Homo sapiens) (UniProt Q07343); assay: qHTS Assay for Inhibitors of PDE-IV (AID 607; active = well fitted activation curve with a large enough effect in the main read-out, with a control signal flat, not every such curve was filed as active; also: % of control where 0% means no effect); conditions: HEK293 ACTOne CNG channel cells, membrane potential fluorescence; series mostly up to 22.9 µM
3',5'-cyclic-AMP phosphodiesterase 4B (Homo sapiens), sequence (Q07343 whole entry, looked up): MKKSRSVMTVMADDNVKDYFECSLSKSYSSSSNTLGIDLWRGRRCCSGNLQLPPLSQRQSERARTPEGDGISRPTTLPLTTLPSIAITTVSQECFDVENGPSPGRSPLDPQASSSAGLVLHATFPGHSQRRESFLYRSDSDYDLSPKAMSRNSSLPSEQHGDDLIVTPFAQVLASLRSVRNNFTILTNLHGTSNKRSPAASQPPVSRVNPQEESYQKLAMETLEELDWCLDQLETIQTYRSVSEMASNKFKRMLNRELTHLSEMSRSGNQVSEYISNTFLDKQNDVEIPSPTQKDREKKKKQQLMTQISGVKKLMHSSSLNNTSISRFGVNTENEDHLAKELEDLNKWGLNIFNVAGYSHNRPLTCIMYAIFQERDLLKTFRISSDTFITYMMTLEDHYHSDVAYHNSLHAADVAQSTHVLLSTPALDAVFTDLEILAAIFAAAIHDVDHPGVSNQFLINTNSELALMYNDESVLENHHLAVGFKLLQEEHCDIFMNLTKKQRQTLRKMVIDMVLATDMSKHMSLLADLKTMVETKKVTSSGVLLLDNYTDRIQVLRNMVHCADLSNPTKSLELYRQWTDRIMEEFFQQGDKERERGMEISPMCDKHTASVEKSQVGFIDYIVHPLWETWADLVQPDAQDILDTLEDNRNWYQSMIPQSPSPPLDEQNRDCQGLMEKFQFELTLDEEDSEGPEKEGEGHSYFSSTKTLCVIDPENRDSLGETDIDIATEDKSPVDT
Summary of the method: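 Live HEK293 cells with a modified cyclic nucleotide-gated (CNG) channel report intracellular cAMP via membrane-potential dye fluorescence (ex 535/em 590 nm). Endogenous PDE-IV was targeted. Compounds were tested at up to 22.9 uM final; RO 20-1724 100 uM served as control.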

[10] = target: Cytochrome P450 3A4 (Homo sapiens) (UniProt P08684); assay: qHTS Assay for Inhibitors and Substrates of Cytochrome P450 3A4 (AID 884); conditions: recombinant CYP3A4, Luciferin-PPXE luminescence; series mostly up to 57.1 µM; also: nearly all actives have a fitted effect of over 50% in size; also: potency is read from the fitted curve at half-maximal effect
Cytochrome P450 3A4 (Homo sapiens), sequence (P08684 whole entry, looked up): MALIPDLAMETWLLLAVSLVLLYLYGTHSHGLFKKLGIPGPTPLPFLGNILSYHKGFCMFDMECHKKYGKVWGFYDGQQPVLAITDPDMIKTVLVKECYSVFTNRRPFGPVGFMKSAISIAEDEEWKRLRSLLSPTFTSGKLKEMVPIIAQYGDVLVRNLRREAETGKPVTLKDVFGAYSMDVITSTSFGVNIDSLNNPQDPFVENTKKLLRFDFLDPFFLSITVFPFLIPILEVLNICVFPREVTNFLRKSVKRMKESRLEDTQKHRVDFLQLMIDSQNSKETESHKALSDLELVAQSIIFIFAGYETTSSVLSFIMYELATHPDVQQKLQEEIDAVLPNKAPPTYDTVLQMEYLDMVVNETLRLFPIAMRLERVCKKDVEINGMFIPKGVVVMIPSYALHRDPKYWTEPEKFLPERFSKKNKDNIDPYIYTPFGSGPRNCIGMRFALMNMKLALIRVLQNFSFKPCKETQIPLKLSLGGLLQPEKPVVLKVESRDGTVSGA
Summary of the method: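 Luminescent readout of luciferin produced by CYP3A4 (20 nM) dealkylation of Luciferin-PPXE, 25 uM (its KM). NADPH-driven reaction ran 60 min at RT after 10 min compound preincubation; data scaled to 57 uM ketoconazole as 100% inhibition.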

[11] = qHTS Assay for Lipid Storage Modulators (AID 1519; calls by dose curve); conditions: Drosophila S3 cells, BODIPY lipid droplet/cell ratio, laser cytometry, cells loaded with oleic acid; for activity change, negative = inhibition: at 57.5 µM (top of the series)
Summary of the method: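 Cells seeded at 5,000 per well were treated with compounds over a concentration series and loaded with oleic acid (400 uM, as added). Lipid droplet fluorescence (488 nm excitation, 500-530 nm channel) was read by laser-scanning cytometry and normalized to 20 uM Triacsin C.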

[12] = target: Dual specificity protein kinase CLK4 (Homo sapiens) (UniProt Q9HAZ1); assay: qHTS Assay for Inhibitors of CDC-like Kinase 4 (Kinase-Glo Assay) (AID 1770); conditions: recombinant Clk4, Kinase-Glo ATP depletion luminescence; series mostly up to 66.7 µM; also: nearly all actives have a fitted effect of over 65% in size; also: potency is read from the fitted curve at half-maximal effect
Dual specificity protein kinase CLK4 (Homo sapiens), sequence (Q9HAZ1 whole entry, looked up): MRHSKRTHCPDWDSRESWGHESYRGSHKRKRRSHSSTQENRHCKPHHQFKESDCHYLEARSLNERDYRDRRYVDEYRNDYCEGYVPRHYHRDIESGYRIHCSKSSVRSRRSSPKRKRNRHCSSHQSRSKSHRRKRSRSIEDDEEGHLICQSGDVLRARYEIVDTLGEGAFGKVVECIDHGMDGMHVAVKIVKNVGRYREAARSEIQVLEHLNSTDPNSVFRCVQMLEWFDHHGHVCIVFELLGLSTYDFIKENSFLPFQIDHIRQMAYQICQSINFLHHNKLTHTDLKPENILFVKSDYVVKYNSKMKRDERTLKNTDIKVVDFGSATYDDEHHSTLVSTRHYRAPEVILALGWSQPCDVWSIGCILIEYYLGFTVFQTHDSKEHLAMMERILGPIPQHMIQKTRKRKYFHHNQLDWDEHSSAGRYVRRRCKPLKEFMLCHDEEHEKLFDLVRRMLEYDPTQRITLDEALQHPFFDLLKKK
Summary of the method: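 Clk4 25 nM, RS peptide 100 uM, ATP 1 uM, pH 7.5 Tris, 10 mM MgCl2, 2.5 mM DTT; 4.5 h RT; ATP depletion read by Kinase-Glo luminescence.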

[13] = target: Dual specificity protein kinase CLK4 (Homo sapiens) (UniProt Q9HAZ1); assay: qHTS Assay for Inhibitors of CDC-like Kinase 4 (ADP-Glo Assay) (AID 1771); conditions: recombinant CLK4, ADP-Glo luminescence; series mostly up to 80 µM; also: nearly all actives have a fitted effect of over 70% in size; also: potency is read from the fitted curve at half-maximal effect
Summary of the method: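 25 nM Clk4, 100 uM RS peptide, 1 uM ATP (final); 2 mM MgCl2, 0.5 mM EGTA, 2.5 mM DTT, 0.01% Triton X-100; 1 hr RT. ADP-Glo readout: ATP depletion 45 min, conversion/luciferase 30 min, luminescence.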

[14] = Primary qHTS for small molecule stabilizers of the endoplasmic reticulum resident proteome: Secreted ER Calcium Modulated Protein (SERCaMP) assay (AID 1508630); conditions: SH-SY5Y GLuc-SERCaMP (Gaussia luciferase released on ER calcium loss) secretion, thapsigargin, luminescence; series mostly up to 38.4 µM; also: % is scaled to controls: 0 for no effect and ±100 for the full control effect
Summary of the method: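 The SH-SY5Y reporter protocol was run at 3 concentrations up to 38.3 uM (primary) or 11 concentrations (follow-up): 16 h compound, 100 nM thapsigargin for 4 h, then extracellular luciferase luminescence.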

[15] = target: Dual specificity protein kinase CLK4 (Homo sapiens) (UniProt Q9HAZ1); assay: qHTS Assay for Inhibitors of CDC-like Kinase 4 (ADP-FP Assay) (AID 1795); conditions: Transcreener ADP fluorescence polarization; series mostly up to 50 µM; also: nearly all actives have a fitted effect of over 60% in size; also: potency is read from the fitted curve at half-maximal effect
Summary of the method: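 Kinase activity was followed as ADP output, converted from fluorescence polarization with a calibration curve. Reactions ran one hour at low ATP (1 uM) with RS peptide substrate.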

[16] = target: Ubiquitin carboxyl-terminal hydrolase 1 (Homo sapiens) (UniProt O94782); assay: Inhibitors of USP1/UAF1: Pilot qHTS (AID 504865); conditions: purified USP1/UAF1, Ub-rhodamine cleavage fluorescence; series mostly up to 54.9 µM;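 also: rhodamine fluorescence freed from ubiquitin-rhodamine substrate followed over time; top concentration of the series differs between compounds; % is scaled to controls: 0 for no effect and ±100 for the full control effect; nearly all actives have a fitted effect of over 35% in size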
Ubiquitin carboxyl-terminal hydrolase 1 (Homo sapiens), sequence (O94782 whole entry, looked up): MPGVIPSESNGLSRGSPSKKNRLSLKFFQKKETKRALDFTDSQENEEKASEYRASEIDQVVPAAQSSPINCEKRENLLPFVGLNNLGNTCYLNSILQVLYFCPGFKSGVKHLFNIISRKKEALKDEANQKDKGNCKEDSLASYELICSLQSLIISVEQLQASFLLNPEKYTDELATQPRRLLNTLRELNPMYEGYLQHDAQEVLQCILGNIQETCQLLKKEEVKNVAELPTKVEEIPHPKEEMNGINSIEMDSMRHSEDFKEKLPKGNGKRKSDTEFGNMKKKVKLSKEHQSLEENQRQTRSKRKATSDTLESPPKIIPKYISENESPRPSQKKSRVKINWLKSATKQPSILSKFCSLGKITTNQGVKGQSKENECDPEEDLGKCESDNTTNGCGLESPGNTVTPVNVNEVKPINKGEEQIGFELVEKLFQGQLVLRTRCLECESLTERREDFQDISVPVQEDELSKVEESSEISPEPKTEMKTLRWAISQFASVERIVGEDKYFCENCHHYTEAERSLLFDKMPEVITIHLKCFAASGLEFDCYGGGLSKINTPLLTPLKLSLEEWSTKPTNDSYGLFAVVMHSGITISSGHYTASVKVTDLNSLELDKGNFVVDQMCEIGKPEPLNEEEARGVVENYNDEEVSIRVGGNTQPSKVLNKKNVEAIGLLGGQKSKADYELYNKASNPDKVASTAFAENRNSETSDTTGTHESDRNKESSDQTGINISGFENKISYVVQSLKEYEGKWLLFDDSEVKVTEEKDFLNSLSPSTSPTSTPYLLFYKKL
Summary of the method: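 Enzyme-free wells gave the negative control, while test wells held 1nM USP1/UAF1 preincubated with compound for 15 min at room temperature. Ub-Rho at 150nM final started the reaction, and fluorescence at 480/540 nm was recorded kinetically.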

[17] = target: Cytochrome P450 3A4 (Homo sapiens) (UniProt P08684); assay: qHTS Assay for Activators of Cytochrome P450 3A4 (AID 885); conditions: recombinant CYP3A4, Luciferin-PPXE luminescence, 60 min; series mostly up to 57.1 µM; also: nearly all actives have a fitted effect of over 65% in size
Summary of the method: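 Using 20nM recombinant human CYP3A4 in potassium phosphate (200mM), substrate Luciferin-PPXE at 25uM, luminescent luciferin detection followed a 60-min RT NADPH reaction; data scaled to 57 uM ketoconazole.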

[18] = measured here: cell count channel max response
[19] = measured here: lipid channel max response

Cn1c(=O)c(-c2ccc(Cl)cc2)nc2cnc(Oc3cccc(Cl)c3)nc21
active: Potency [3] 0.251 µM
inactive: Potency [1] > 11.4 µM | activity change, negative = inhibition [2] -7.62% | activity change, negative = inhibition [4] -6.5% | activity, negative = inhibition [5] -0.313% | Potency [6] > 9.22 µM | Potency [7] > 46 µM | outcome [8] | Potency [9] | Potency [10] | activity change, negative = inhibition [11] 5.31% | Potency [12] | Potency [13] | Potency [14]
11.8%: max response [11, 18]
14.2%: max response [11, 19]

CC(=O)NCCNc1ncnc2ccc(-c3ccoc3)cc12
active: Potency [3] 12.6 µM | Potency [12] 0.891 µM | Potency [13] 1 µM | Potency [15] 0.355 µM
inactive: activity change, negative = inhibition [2] -5.21% | activity change, negative = inhibition [4] 17.6% | activity, negative = inhibition [5] 3.17% | Potency [6] > 46 µM | Potency [7] > 46 µM | outcome [8] | Potency [9] | activity change, negative = inhibition [11] 1.77% | Potency [16] | Potency [14]
-0.704%: max response [11, 18]
-3.36%: max response [11, 19]

COCCNc1nc(-c2ccccc2Cl)nc2ccccc12
inactive: Potency [1] 11 µM | activity change, negative = inhibition [2] -0.0888% | activity, negative = inhibition [5] -3.65% | Potency [6] > 46 µM | Potency [7] > 46 µM | outcome [8] | Potency [17] | activity change, negative = inhibition [11] 3.23% | Potency [16] | Potency [14]
2.91%: max response [11, 18]
active: Potency [3] 0.126 µM | Potency [12] 15.8 µM | Potency [13] 8.91 µM
4.03%: max response [11, 19]

COCCNc1ncnc2ccc(-c3ccc(C(=O)N(C)C)cc3)cc12
3.74%: max response [11, 19]
inactive: Potency [1] > 11.4 µM | activity change, negative = inhibition [2] -7.19% | Potency [3] | activity change, negative = inhibition [4] 11.8% | activity, negative = inhibition [5] 0.699% | Potency [6] > 46 µM | Potency [7] > 46 µM | outcome [8] | Potency [9] | activity change, negative = inhibition [11] -0.0247% | Potency [12] | Potency [13] | Potency [14]
4.77%: max response [11, 18]

CNc1ncnc2ccc(-c3ccccc3CN(C)C)cc12
active: Potency [3] 3.16 µM | Potency [10] 7.94 µM | Potency [12] 25.1 µM | Potency [13] 12.6 µM
10.7%: max response [11, 19]
6.85%: max response [11, 18]
inactive: Potency [1] > 11.4 µM | activity change, negative = inhibition [2] -22.5% | activity change, negative = inhibition [4] -2.46% | activity, negative = inhibition [5] -1.81% | Potency [6] > 46 µM | Potency [7] > 46 µM | outcome [8] | Potency [9] | Potency [17] | activity change, negative = inhibition [11] 4.45% | Potency [16] | Potency [14]

N#CCCn1c(=O)c(-c2ccc(F)cc2)nc2cnc(N3CCOCC3)nc21
23%: max response [11, 19]
20.8%: max response [11, 18]
inactive: activity change, negative = inhibition [2] -0.71% | activity change, negative = inhibition [4] 13.6% | activity, negative = inhibition [5] 10.6% | Potency [6] > 9.22 µM | Potency [7] > 46 µM | outcome [8] | Potency [9] | activity change, negative = inhibition [11] 3.46% | Potency [12] | Potency [13] | Potency [15] | Potency [16] | Potency [14]
